In this assay the target is Genome polyprotein (dengue virus type 2) (UniProt P29990).
[1] abbreviates: Thailand/16681/1984, Concentration 25.0 uM, Number of replicates 1.0.

The whole screen tested about 2,000 compounds, of which about 110 (5.5%) showed an effect of 50% or more. Many of the other results were omitted from the sample, so strong results are more common in it than they were.

As usually defined, the inhibition is the relative decrease from the control value, in per cent. In the case of `COc1ccc(S(=O)(=O)N2CCC(C(=O)Nc3nc4ccccc4s3)CC2)cc1`, the inhibition came out at 2.28% (Thailand/16681/1984, Concentration 49.5 uM, Number of replicates 2.0, Standard deviation 1.3648800018415175 %); 4.97% (Thailand/16681/1984, Concentration 99.01 uM, Number of replicates 2.0, Standard deviation 0.35874487080545164 %); 5.55% (Thailand/16681/1984, Concentration 198.0 uM, Number of replicates 2.0, Standard deviation 3.7738315130637563 %).

As to `COc1ccc(S(=O)(=O)n2nc(OC(=O)c3cccc(-c4ccccc4Cl)c3)cc2N)cc1`, the inhibition is, setting by setting: (Thailand/16681/1984, Concentration 49.5 uM, Number of replicates 2.0, Standard deviation 1.4490153953002987 %) 18.8%; (Thailand/16681/1984, Concentration 99.01 uM, Number of replicates 2.0, Standard deviation 0.6098804079928887 %) 22.4%; (Thailand/16681/1984, Concentration 198.0 uM, Number of replicates 2.0, Standard deviation 5.725656788050292 %) 25.3%.

In the case of `CCCC[C@H](N)C(=O)N[C@H](C(=O)NCc1ccc(C(N)=O)cc1)c1ccc(OCc2ccccc2)cc1`, the inhibition by setting is: (Thailand/16681/1984, Concentration 49.5 uM, Number of replicates 2.0, Standard deviation 0.2650581585371317 %) -6.18%; (Thailand/16681/1984, Concentration 99.01 uM, Number of replicates 2.0, Standard deviation 5.609533791033077 %) 63.5%; (Thailand/16681/1984, Concentration 198.0 uM, Number of replicates 2.0, Standard deviation 0.01804559465842439 %) 99.8%.

`C[C@@H](NCc1ccc(C(N)=O)cc1)c1ccc(OCc2ccccc2)cc1`: the inhibition by setting is: (Thailand/16681/1984, Concentration 49.5 uM, Number of replicates 2.0, Standard deviation 1.6752456853530722 %) 0.14%; (Thailand/16681/1984, Concentration 99.01 uM, Number of replicates 2.0, Standard deviation 1.116678580733439 %) 0.358%; (Thailand/16681/1984, Concentration 198.0 uM, Number of replicates 2.0, Standard deviation 0.6068608391781741 %) -0.175%.

On to `NC(=O)c1ccc(CNC(=O)NCc2ccc(OCc3ccccc3)cc2)cc1`, for which the inhibition (Thailand/16681/1984, Concentration 49.5 uM, Number of replicates 2.0, Standard deviation 0.6584955649548859 %) is -0.275%; the inhibition (Thailand/16681/1984, Concentration 99.01 uM, Number of replicates 2.0, Standard deviation 0.579227797958503 %) is 0.348%; the inhibition (Thailand/16681/1984, Concentration 198.0 uM, Number of replicates 2.0, Standard deviation 0.34476708449941224 %) was -0.309%.

With `CCCC[C@H](N)C(=O)N[C@@H](C(=O)NCc1ccc(C(N)=O)cc1)c1ccc(OCc2ccccc2)cc1`, the inhibition is, setting by setting: (Thailand/16681/1984, Concentration 49.5 uM, Number of replicates 2.0, Standard deviation 0.45534308736890416 %) -4.77%; (Thailand/16681/1984, Concentration 99.01 uM, Number of replicates 2.0, Standard deviation 0.9591594337975816 %) 6.09%; (Thailand/16681/1984, Concentration 198.0 uM, Number of replicates 2.0, Standard deviation 4.328590586700157 %) 82.3%.

Consider `CCCCCC(=O)N[C@H](C(=O)Nc1ccc(C(N)=O)cc1)c1ccc(OCc2ccccc2)cc1`, for which the inhibition (Thailand/16681/1984, Concentration 49.5 uM, Number of replicates 2.0, Standard deviation 0.6010644427830669 %) is 0.424%; the inhibition (Thailand/16681/1984, Concentration 99.01 uM, Number of replicates 2.0, Standard deviation 0.8411278167455505 %) is 0.131%; the inhibition (Thailand/16681/1984, Concentration 198.0 uM, Number of replicates 2.0, Standard deviation 0.2400633914962311 %) is -0.732%.

In the case of `NC(=O)c1ccc(CNC(=O)c2ccc(OCc3ccccc3)cc2)cc1`, the inhibition is -0.579% (Thailand/16681/1984, Concentration 49.5 uM, Number of replicates 2.0, Standard deviation 3.419970703357444 %); -0.365% (Thailand/16681/1984, Concentration 99.01 uM, Number of replicates 2.0, Standard deviation 3.9573061855257445 %); -1.19% (Thailand/16681/1984, Concentration 198.0 uM, Number of replicates 2.0, Standard deviation 3.324054675683989 %).

Turning to `COc1ccccc1C1CCN(C(=O)C2CCN(c3ccc(C=O)cc3)CC2)CC1`, under setting [1], the inhibition stood at 12.3%.

For the compound `CN(C)Cc1ccc(C(=O)Nc2cc(Cl)cc(C(=O)NC(C)(C)CO)c2)[nH]1`, the inhibition (Thailand/16681/1984, Concentration 49.5 uM, Number of replicates 2.0, Standard deviation 0.5051399787428742 %) was 0.205%; the inhibition (Thailand/16681/1984, Concentration 99.01 uM, Number of replicates 2.0, Standard deviation 1.5521383022614499 %) was 0.663%; the inhibition (Thailand/16681/1984, Concentration 198.0 uM, Number of replicates 2.0, Standard deviation 0.5964116239079592 %) amounted to 5.64%.

For the compound `CCN(Cc1cc(Br)ccc1F)C(=O)C1CCN(c2ccc(C=O)cc2)CC1`, under setting [1], the inhibition was 15.9%.

Take `Cc1cc(Cl)c2c(N)ccc(C)c2n1`: the inhibition is, setting by setting: (Thailand/16681/1984, Concentration 49.95 uM, Number of replicates 2.0, Standard deviation 5.268842944255752 %) 34.7%; (Thailand/16681/1984, Concentration 99.9 uM, Number of replicates 2.0, Standard deviation 0.5758298004935433 %) 94.7%.

Turning to `Cc1cc(N)c2c(Cl)ccc(Cl)c2n1`, the inhibition is -5.26% (Thailand/16681/1984, Concentration 49.95 uM, Number of replicates 2.0, Standard deviation 8.427681720895945 %) and -3.92% (Thailand/16681/1984, Concentration 99.9 uM, Number of replicates 2.0, Standard deviation 7.565581927359314 %).

For the compound `Cc1cc(Cl)c2cccc(N)c2n1`, the inhibition by setting is: (Thailand/16681/1984, Concentration 49.95 uM, Number of replicates 2.0, Standard deviation 0.6589137143756747 %) 13.5%; (Thailand/16681/1984, Concentration 99.9 uM, Number of replicates 2.0, Standard deviation 0.20071745394997703 %) 27.6%.

In the case of `Cc1cc(CO)c2cccc(Cc3cccc(NC(=O)c4cnn(Cc5c(C)noc5C)c4)c3)c2n1`, the inhibition is -3.7% (Thailand/16681/1984, Concentration 49.95 uM, Number of replicates 2.0, Standard deviation 1.4870028556253494 %) and -0.8% (Thailand/16681/1984, Concentration 99.9 uM, Number of replicates 2.0, Standard deviation 1.816697484259061 %).

For `O=C(Nc1ccc(O)cc1)c1cccc(OCc2c(Cl)cccc2Cl)c1`, the inhibition amounted to 5.85% (Thailand/16681/1984, Concentration 49.5 uM, Number of replicates 2.0, Standard deviation 0.38856258601515087 %); 9.28% (Thailand/16681/1984, Concentration 99.01 uM, Number of replicates 2.0, Standard deviation 1.1651546847054868 %); 12.6% (Thailand/16681/1984, Concentration 198.0 uM, Number of replicates 2.0, Standard deviation 0.8272279968409002 %).

With `O=C(O)c1cccc(NC(=O)c2cccc(OCc3c(Cl)cccc3Cl)c2)c1`, the inhibition (Thailand/16681/1984, Concentration 49.5 uM, Number of replicates 2.0, Standard deviation 0.517131041635451 %) was 14.9%; the inhibition (Thailand/16681/1984, Concentration 99.01 uM, Number of replicates 2.0, Standard deviation 0.3657402361338958 %) amounted to 47.1%; the inhibition (Thailand/16681/1984, Concentration 198.0 uM, Number of replicates 2.0, Standard deviation 0.23203020217005468 %) was found to be 92.1%.

As for `O=C(Nc1cccc(O)c1)c1cccc(OCc2c(Cl)cccc2Cl)c1`, the inhibition runs as follows: (Thailand/16681/1984, Concentration 49.5 uM, Number of replicates 2.0, Standard deviation 2.2599777431890864 %) 6.58%; (Thailand/16681/1984, Concentration 99.01 uM, Number of replicates 2.0, Standard deviation 0.8121141369648937 %) 8.41%; (Thailand/16681/1984, Concentration 198.0 uM, Number of replicates 2.0, Standard deviation 0.4931997238761773 %) 11.9%.

In the case of `Cc1cc(CO)c2cccc(Cc3cccc(NC(=O)[C@@H]4CC(=O)CCN4)c3)c2n1`, the inhibition (Thailand/16681/1984, Concentration 49.95 uM, Number of replicates 2.0, Standard deviation 0.827370284601473 %) was found to be 15.8% and the inhibition (Thailand/16681/1984, Concentration 99.9 uM, Number of replicates 2.0, Standard deviation 0.7401310286309556 %) amounted to 32.9%.

On to `NC(=O)c1cccc(NC(=O)[C@@H](NC(=O)OCc2ccccc2)c2ccc(OCc3ccccc3)cc2)c1`, for which the inhibition (Thailand/16681/1984, Concentration 49.5 uM, Number of replicates 2.0, Standard deviation 9.041969593425012 %) was found to be 3.65%; the inhibition (Thailand/16681/1984, Concentration 99.01 uM, Number of replicates 2.0, Standard deviation 1.1271011381219709 %) was found to be 9.06%; the inhibition (Thailand/16681/1984, Concentration 198.0 uM, Number of replicates 2.0, Standard deviation 1.277025907644923 %) stood at 16%.

For the compound `NCc1cccc(NC(=O)[C@@H](NC(=O)OCc2ccccc2)c2ccc(F)c(F)c2)c1`, the inhibition runs as follows: (Thailand/16681/1984, Concentration 49.5 uM, Number of replicates 2.0, Standard deviation 1.4013065114851189 %) -6.54%; (Thailand/16681/1984, Concentration 99.01 uM, Number of replicates 2.0, Standard deviation 2.1722806038563465 %) -6.15%; (Thailand/16681/1984, Concentration 198.0 uM, Number of replicates 2.0, Standard deviation 2.359590386651735 %) -2.47%.

Consider `NCc1cccc(NC(=O)[C@@H](NC(=O)OCc2ccccc2)c2ccc(OCc3ccccc3)cc2)c1`, for which the inhibition came to 99.8% (Thailand/16681/1984, Concentration 49.5 uM, Number of replicates 2.0, Standard deviation 0.05193031216203084 %); 99.8% (Thailand/16681/1984, Concentration 99.01 uM, Number of replicates 2.0, Standard deviation 0.07343936624368645 %); 99.6% (Thailand/16681/1984, Concentration 198.0 uM, Number of replicates 2.0, Standard deviation 0.025182910572653226 %).

`NCc1cccc(NC(=O)[C@@H](NC(=O)OCc2ccccc2)c2ccc(Br)cc2)c1`: the inhibition (Thailand/16681/1984, Concentration 49.5 uM, Number of replicates 2.0, Standard deviation 0.0939294781157427 %) was -4.11%; the inhibition (Thailand/16681/1984, Concentration 99.01 uM, Number of replicates 2.0, Standard deviation 0.02096957442071617 %) came to 99.8%; the inhibition (Thailand/16681/1984, Concentration 198.0 uM, Number of replicates 2.0, Standard deviation 0.044447729264800756 %) came to 99.8%.

The values above are taken from ChEMBL document CHEMBL5606460, “ASAP - DENV-2 NS2B-NS3 protease fluorescence single point” (2024).
